# Measured values from ChEMBL document CHEMBL1157539, “Thousands of chemical starting points for antimalarial lead identification” (Nature, 2010).
# What was measured:
# Assay type in all cases: functional
# Plasmodium falciparum [1] = assay: GSK_TCMDC: Inhibition of Plasmodium falciparum 3D7 in whole red blood cells, using parasite LDH activity as an index of growth. Test compounds present at 2uM
# Plasmodium falciparum [2] = assay: GSK_TCMDC: Inhibition of Plasmodium falciparum Dd2 in whole red blood cells, using parasite LDH activity as an index of growth. Test compounds present at 2uM
# HepG2 = assay: GSK_TCMDC: Percent inhibition of human HepG2 cell line. Test compounds present at 10uM.
SMILES,Inhibition (Plasmodium falciparum [1]) [%],Inhibition (Plasmodium falciparum [2]) [%],Inhibition (HepG2) [%]
Cc1[nH]c(C)c(-c2ccc(OCCn3cnc(Cl)c3Cl)cc2)c(=O)c1Br,95,35,2
Br.N=C(N)Nc1nc(-c2cc(NC(=O)C(F)(F)F)cc([N+](=O)[O-])c2)cs1,98,51,7
COc1ccc2[nH]cc(C3CCN(CCCCCNC(=O)c4ccc(-c5ccccc5)cc4)CC3)c2c1,96,16,50
CCCCCC(C)C(C)c1cc(O)c2c(c1)OC(C)(C)CC2(O)c1ccccn1 (centres undefined),98,3,0
Cc1cccc2nc(-c3cccc(-c4ccc(NC(=O)c5cccc(C(N)=O)c5)cc4)c3)[nH]c12,100,61,25
COc1cccc2cc(C(=O)N[C@@H](CC(C)C)C(=O)Nc3cc(F)ccc3Br)oc12,87,45,7
CCCn1c(Sc2ccc(C#N)c([N+](=O)[O-])c2)nnc1-c1cc(OC)cc(OC)c1,98,79,24
COc1cc(Nc2ccnc3cc(-c4ccncc4)ccc23)cc(OC)c1OC.Cl,89,39,9
Nc1cccc(CNCc2ccc(-c3cccc(-c4nc5ccccc5[nH]4)c3)cc2)c1.O=C(O)C(F)(F)F,100,78,12
O=S(=O)(c1ccccc1C(F)(F)F)C1CC2CCC(C1)N2S(=O)(=O)c1ccc(Cl)c(C(F)(F)F)c1 (centres undefined),97,99,4
COc1ccc2nc3cc(Cl)ccc3c(NCCCCCCNc3c4ccc(Cl)cc4nc4ccc(OC)cc34)c2c1.Cl.Cl.Cl.Cl,96,79,20
COc1cccc2c(N/N=C/c3cccc([N+](=O)[O-])c3)ccnc12,100,47,12
O=C(CNc1ccc(Cl)c(S(=O)(=O)N2CCCC2)c1)Nc1ccc(Br)cc1F,99,97,18
CCCCCCOc1ccccc1C(=O)NCCOc1ccc(Cl)cc1,84,37,16
Cc1cc(OC(C)C(=O)N2CCc3ccccc32)ccc1Cl (centres undefined),89,54,20
O=C(NCC1CC1)C1CCN(C(c2ccccc2)c2ccc(Cl)c(Cl)c2)CC1 (centres undefined),97,96,7
FC(F)(F)c1ccc2[nH]c(-c3cccc(-c4cccc(CNCc5cnn(-c6ccccc6)n5)c4)c3)nc2c1.O=C(O)C(F)(F)F,100,28,6
C=C(C)Cn1cc(C2CCN(CCCCNC(=O)c3sc(-c4ccc(Cl)cc4Cl)nc3CO)CC2)c2ccccc21,82,19,22
N=C(Nc1ccccc1)Nc1cccc(Cc2ccc([N+](=O)[O-])cc2)n1,96,19,28
Cl.NC1=NC(c2ccccc2)N(c2ccccc2)C(N)=N1 (centres undefined),96,85,0
CCOc1ccc(C2CCN(CCCCNC(=O)c3ccc(NC(=O)c4ccc(Cl)cc4)cc3)CC2)c(CC)c1,100,64,44
Br.CC1(C)NC(N)=NC(=N)N1OCCCNC(=O)c1ccc(C(=O)NCCCON2C(=N)N=C(N)NC2(C)C)cc1,91,96,0
COc1cccc(OC2CCN(C(=O)c3ccc(-c4ccc(N5CCCC5=O)cc4C)cc3)CC2)c1,85,80,42
CC1CCN(CCNC(=O)c2ccc3c(=O)n(Cc4ccc(Cl)cc4)c(=S)[nH]c3c2)CC1,100,75,6
COCCNCc1cccc(-c2ccccc2CN(C(=O)c2ccc3c(c2)OCO3)c2ccc(OC)cc2)c1.O=C(O)C(F)(F)F,90,46,6
CCNc1cc(C(=O)N[C@@H](Cc2ccco2)[C@H](O)CNC2CCCCC2)cc(N2CCCCS2(=O)=O)c1.Cl,91,57,14
O=C(Nc1ccc2c(c1)CCN2C1CCN(Cc2cc(F)cc(F)c2F)C1)c1ccco1 (centres undefined),96,95,0
CCOc1ccc(-c2nc(NC(=O)Cc3cccc(OC)c3)sc2C)cc1,97,28,15
